Drawing on PubChem BioAssay (EPA / NIEHS), this text covers outcome and AC50 for twelve molecules.

The structures appear in SMILES notation. Inconclusive results are not listed. The source made the active and inactive calls. Rule for the calls: active = hit-call score of the fitted dose curve at least 0.9, where 1 is the maximum; inconclusive = response in the unintended direction; inactive = score below 0.9.

rabbit Imidazoline 2 Central (I2C), CKB (gene 100009085), sequence (P00567 whole entry, looked up): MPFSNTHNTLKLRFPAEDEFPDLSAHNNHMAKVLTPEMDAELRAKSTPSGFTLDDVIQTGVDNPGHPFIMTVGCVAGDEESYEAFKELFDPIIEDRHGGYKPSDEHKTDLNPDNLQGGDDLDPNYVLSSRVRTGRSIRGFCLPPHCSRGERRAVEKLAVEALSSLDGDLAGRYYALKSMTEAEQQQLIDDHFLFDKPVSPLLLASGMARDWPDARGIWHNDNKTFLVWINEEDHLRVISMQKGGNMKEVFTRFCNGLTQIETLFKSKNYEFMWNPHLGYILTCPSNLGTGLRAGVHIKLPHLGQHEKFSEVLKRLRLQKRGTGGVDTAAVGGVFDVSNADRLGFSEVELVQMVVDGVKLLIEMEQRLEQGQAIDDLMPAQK

This experiment has as its target rabbit Imidazoline 2 Central (I2C), CKB (gene 100009085) (UniProt P00567). Description: NVS_ENZ_rabI2C: NovaScreen (NVS) Enzymatic Assay for rabbit Imidazoline 2 Central (I2C) (AID 2283228). How it is done:
NVS_ENZ_rabI2C is a biochemical, single-readout assay that uses extracted gene-proteins from Rabbit brain membranes in a tissue-based cell-free assay. Measurements were taken 1.5 hours after chemical dosing in a 48-well plate.NVS_ENZ_rabI2C is one of one assay component(s) measured or calculated from the NVS_ENZ_rabI2C assay. It is designed to make measurements of enzyme activity, a form of enzyme reporter, as detected with scintillation counting signals by Filter-based radiodetection technology.Data from the assay component NVS_ENZ_rabI2C was analyzed into 1 assay endpoint. This assay endpoint, NVS_ENZ_rabI2C, was analyzed in the positive analysis fitting direction relative to DMSO as the negative control and baseline of activity. Using a type of enzyme reporter, loss-of-signal activity can be used to understand changes in the enzymatic activity as they relate to the gene CKB. Furthermore, this assay endpoint can be referred to as a primary readout, because this assay has produced multiple assay endpoints where this one serves a enzymatic activity function. To generalize the intended target to other relatable targets, this assay endpoint is annotated to the oxidoreductase intended target family, where the subfamily is imidazoline receptor.
Binding assays used specific radioligands (tritiated, iodinated) with non-radioactive competitive displacement ligands in agonist or antagonist protocols (as indicated) and various reference compounds and inhibitors to titrate specific binding to receptors and transporters. Most enzyme assays (CYPs, kinases, phosphatases, proteases, HDACs) used recombinant protein and specific substrates (fluorescence mostly, some colorimetric and radioactive) and inhibitors, followed by a biochemical separation of substrate and product. All assays for the biochemical HTS were initially run in duplicate at a single concentration (10 uM for CYP450 assays and 25 uM for all others). Assay-chemical combinations meeting a pre-defined threshold (e.g., 30% inhibition and other criteria defined below) were then run in singleton concentration-response format with maximum concentration of 20 uM for CYPs and 50 uM for all others. Each assay was run with positive and negative controls, and concurrent controls on every plate. The follow-up (secondary) screen tested active chemical-pairs in concentration series, as well as a few additional assays not tested in the primary screen, some selected negative inactives, and several cases re-run in the concentration series for confirmatory purposes.
In the case of `O=C(O)c1[nH]n(-c2ccc(S(=O)(=O)O)cc2)c(=O)c1N=Nc1ccc(S(=O)(=O)O)cc1`, the molecule was classed as inactive.

Turning to `NC(=Nc1ccccc1)Nc1ccccc1`, the molecule was classed as inactive.

The term AC50 denotes the concentration at which the activity in the assay is half-maximal. Consider `CCc1nc(N)nc(N)c1-c1ccc(Cl)cc1`, for which the AC50 is 2.83 µM (active).

For the molecule `CN(C)C(=O)NC1(c2ccccc2)CCN(CC[C@@]2(c3ccc(F)c(F)c3)CN(C(=O)c3ccccc3)CCO2)CC1`, the molecule was classed as inactive.

As for `Cn1cnc2c1c(=O)[nH]c(=O)n2C`, the molecule was called inactive.

For the molecule `COC(=O)[C@H]1[C@H]2C[C@@H]3c4[nH]c5cc(OC)ccc5c4CCN3C[C@H]2C[C@@H](OC(=O)c2cc(OC)c(OC)c(OC)c2)[C@@H]1OC`, the molecule was called inactive.

Take `COc1ccc(OC(F)(F)F)cc1CN[C@H]1CCCN[C@H]1c1ccccc1`: the AC50 was 15 µM (active).

In the case of `CCCCCCCCCC[N+](C)(C)[O-]`, the AC50 was 8.08 µM (active).

Turning to `NC1CCCCC1`, the AC50 is 30.3 µM (active).

With `Nc1nc(=S)c2[nH]cnc2[nH]1`, the AC50 was 20.7 µM (active).

As to `CC(C)(O)c1ccc(CNC(=O)c2cccnc2Oc2ccc(F)cc2)cc1`, the molecule was classed as inactive.

For the molecule `CCN(CC)CCOc1ccc(C(=C(Cl)c2ccccc2)c2ccccc2)cc1`, the AC50 is 9.71 µM (active).
